# Earlier results in PubChem BioAssay AID977610.
# The campaign covered roughly 3,600 compounds. About 3,600 (100%) were called active. Cut-off not given; nearly all actives show Ki up to about 18000 µM. The set was probably picked from earlier hits. This is one part of the list.
# Assay: PubChem AID 977610
# Conditions: PDB protein-ligand complexes, literature Ki
# [1] = protein: type II dehydroquinase dehydratase from Mycobacterium tuberculosis, PDB entry 4kiw unless noted
structure (smiles),measurement,setting,value
O=C(O)c1cc(OCc2cccc([N+](=O)[O-])c2)cc(C(=O)O)c1,Ki,[1],"140 µM [protein: type II dehydroquinase dehydratase from Mycobacterium tuberculosis, PDB entry 4kiu] (active)"
O=C(O)c1cc(O)c(O)c(Oc2cccc([N+](=O)[O-])c2)c1,Ki,[1],"50 µM [protein: type II dehydroquinase dehydratase from Mycobacterium tuberculosis, PDB entry 4kij] (active)"
O=C(O)c1cc(NCc2cccc([N+](=O)[O-])c2)cc(C(=O)O)c1,Ki,[1],7.5 µM (active)
CCC(CC)O[C@@H]1C=C(C(=O)O)C[C@H](N)[C@H]1NC(C)=O,Ki,"protein: Neuraminidase from the B/Lyon/CHU/15.216/2011 virus, PDB entry 4cpy",0.491 µM (active)
same,Ki,"protein: Neuraminidase, PDB entry 4gzp",0.0143 µM (active)
CCC(CC)O[C@@H]1CC(C(=O)O)C[C@H](N)[C@H]1NC(C)=O (some centres undefined),Ki,[1],"0.017 µM [protein: neuraminidase, PDB entry 4gzt] (active)"
O[C@@H]1[C@@H](O)[C@H](O)[C@]2(O)CC[C@H]1N2,Ki,[1],"4600 µM [protein: Beta-glucosidase 1, PDB entry 4iie] (active)"
O=C(O)CCCC(=O)O,Ki,[1],"30000 µM [protein: Delta-1-pyrroline-5-carboxylate dehydrogenase, mitochondrial, PDB entry 4lh3] (active)"
O=C(O)C(O)(C(F)(F)F)C(F)(F)F,Ki,[1],"27 µM [protein: Mandelate racemase, PDB entry 4fp1] (active)"
O=C(CO)[C@@H](O)[C@H](O)CF,Ki,[1],"25 µM [protein: XYLULOSE KINASE, PDB entry 4bc5] (active)"
CC(C)CN(C[C@@H](O)[C@H](Cc1ccccc1)NC(=O)O[C@H]1CO[C@H]2OCC(F)(F)[C@H]21)S(=O)(=O)c1ccc(N)cc1,Ki,[1],"5.8e-06 µM [protein: HIV-1 Protease, PDB entry 4u8w] (active)"
C[C@](COC(=O)Cc1ccccc1)([C@@H](Nc1c(C=O)cc2ccccn12)C(=O)O)S(=O)O,Ki,[1],"0.042 µM [protein: Beta-lactamase SHV-1, PDB entry 4gd6] (active)"
OC(c1ccc(Cl)s1)(c1ccc(Cl)s1)[C@H]1CN2CCC1CC2,Ki,[1],"0.36 µM [protein: Choline kinase alpha, PDB entry 4da5] (active)"
CC(=O)N[C@H](Cc1ccccc1)P(O)O,Ki,[1],"10 µM [protein: Serine protease splA, PDB entry 3ufa] (active)"
CN(C)C[C@@H](c1ccc(O)cc1)C1(O)CCCCC1,Ki,[1],"235 µM [protein: Transporter(delta13 mutant), PDB entry 4mm7] (active)"
O=C(O)C[C@@]12O[C@H]3C=CCN[C@H]3[C@@H]1C(=O)N[C@H]2C(=O)O,Ki,[1],"210 µM [protein: Glutamate receptor 2, PDB entry 4isu] (active)"
Nc1c(F)cccc1C(=O)O,Ki,[1],"1090 µM [protein: Mycobacterium tuberculosis anthranilate phosphoribosyl transferase, PDB entry 4owm] (active)"
Nc1cccc(F)c1C(=O)O,Ki,[1],"34 µM [protein: Mycobacterium tuberculosis anthranilate phosphoribosyl transferase, PDB entry 4owo] (active)"
Cc1ncc(CO[P+](O)(O)O)c(CN=Nc2nc3ccccc3s2)c1O,Ki,[1],"10.4 µM [protein: Mycobaterium tuberculosis transaminase BioA, PDB entry 4mqp] (active)"
O[C@H]1[C@H](O)[C@@H](O)CN2CC[C@H](O)[C@H]12,Ki,[1],"6.6 µM [protein: Beta-glucosidase 1, PDB entry 4iif] (active)"
Nc1cc(F)ccc1C(=O)O,Ki,[1],"380 µM [protein: Mycobacterium tuberculosis anthranilate phosphoribosyl transferase, PDB entry 4n8q] (active)"
Nc1ccc(F)cc1C(=O)O,Ki,[1],"60 µM [protein: Mycobacterium tuberculosis anthranilate phosphoribosyl transferase, PDB entry 4own] (active)"
Nc1nc(-c2ccc(Cc3ccccc3)cc2)cs1,Ki,[1],"2 µM [protein: Human Leukotriene A4 Hydrolase, PDB entry 4l2l] (active)"
CCCCSC[C@H]1CN(Cc2c[nH]c3c(N)ncnc23)C[C@@H]1O,Ki,[1],"1.5e-06 µM [protein: 5'-methylthioadenosine/S-adenosylhomocysteine nucleosidase, PDB entry 4f3c] (active)"
